Legend:
[1] = target: T1, GST-Nv-NF-kB (Ser allele) (Nematostella vectensis, UniProt A7UNT2 2-411); assay: protein-binding microarray (PBM); PBM: ~300 nM protein, 6 mM HEPES pH 7.8, 80 mM KCl, 0.5 mM EDTA, 0.5 mM EGTA, 6% glycerol, 35 ng/ul poly-dIdC, 1% milk, 1 h, room temperature; Ap Aiptasia and Nv Nematostella (sea anemones) / Co Capsaspora / Aq Amphimedon (sponge) / Dm Drosophila / Hu human; RHD is the Rel homology domain; high values mean tight binding; conditions: dsDNA, one strand shown
T1 sequence: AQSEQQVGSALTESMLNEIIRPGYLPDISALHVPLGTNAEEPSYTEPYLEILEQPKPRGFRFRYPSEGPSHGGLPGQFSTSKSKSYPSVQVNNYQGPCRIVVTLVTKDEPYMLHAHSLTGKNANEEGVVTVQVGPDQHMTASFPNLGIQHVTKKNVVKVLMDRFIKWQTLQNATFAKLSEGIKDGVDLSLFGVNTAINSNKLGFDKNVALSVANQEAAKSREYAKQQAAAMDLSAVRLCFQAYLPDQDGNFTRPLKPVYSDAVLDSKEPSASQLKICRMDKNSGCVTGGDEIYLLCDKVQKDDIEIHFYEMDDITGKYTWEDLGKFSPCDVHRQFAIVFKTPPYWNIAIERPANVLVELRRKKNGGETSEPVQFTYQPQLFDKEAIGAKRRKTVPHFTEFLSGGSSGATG

GST-Hu-p50 = GST-Hu-p50 (Homo sapiens, UniProt P19838 7-356); assay: as above; conditions: dsDNA, one strand shown
Chain of GST-Hu-p50 (P19838 7-356): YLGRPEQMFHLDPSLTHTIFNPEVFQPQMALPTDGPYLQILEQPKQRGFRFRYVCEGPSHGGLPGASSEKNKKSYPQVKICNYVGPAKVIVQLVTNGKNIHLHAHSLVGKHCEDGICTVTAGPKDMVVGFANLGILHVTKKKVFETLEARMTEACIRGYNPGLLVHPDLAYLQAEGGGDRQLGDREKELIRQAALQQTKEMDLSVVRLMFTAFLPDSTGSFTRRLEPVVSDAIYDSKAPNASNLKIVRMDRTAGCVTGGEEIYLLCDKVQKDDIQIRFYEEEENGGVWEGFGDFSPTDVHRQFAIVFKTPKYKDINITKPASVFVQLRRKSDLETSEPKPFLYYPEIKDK

Sequence	binding signal [1] [z-score]	binding signal (GST-Hu-p50) [z-score]
CCGATTAACATCAAATACTTCCCTGATGTTAATCGGGTCTTGATTCGCTTGACGCTGCTG	3.4	1.98
CCGATTAACATCACCAATTTCCCTGATGTTAATCGGGTCTTGATTCGCTTGACGCTGCTG	6.05	3.76
CCGATTAACATCAGGCTTTCCCATGATGTTAATCGGGTCTTGATTCGCTTGACGCTGCTG	1.98	1.36
CCGATTAACATCAAATTCCCAGCTGATGTTAATCGGGTCTTGATTCGCTTGACGCTGCTG	3.85	2.81
CCGATTAACATCAGGGAACCCCATGATGTTAATCGGGTCTTGATTCGCTTGACGCTGCTG	1.33	2.54
CCGATTAACATCAGAGTTTCCCATGATGTTAATCGGGTCTTGATTCGCTTGACGCTGCTG	3.14	2.22
CCGATTAACATCAGATTTCTCCCTGATGTTAATCGGGTCTTGATTCGCTTGACGCTGCTG	3.47	1.72
CCGATTAACATCAACAGGGAAAATGATGTTAATCGGGTCTTGATTCGCTTGACGCTGCTG	5.98	3.34
CCGATTAACATCATAATTCCCAATGATGTTAATCGGGTCTTGATTCGCTTGACGCTGCTG	3.07	2.73
CCGATTAACATCAGGGGGATCACTGATGTTAATCGGGTCTTGATTCGCTTGACGCTGCTG	5.27	5.04
CCGATTAACATCACTTTTTCCCATGATGTTAATCGGGTCTTGATTCGCTTGACGCTGCTG	4.35	3.04
CCGATTAACATCACCGCCCCCCCTGATGTTAATCGGGTCTTGATTCGCTTGACGCTGCTG	4.44	4.53
CCGATTAACATCAAATTCCCGTATGATGTTAATCGGGTCTTGATTCGCTTGACGCTGCTG	4.51	3.02
CCGATTAACATCAGCACCCCCCCTGATGTTAATCGGGTCTTGATTCGCTTGACGCTGCTG	3.4	4.3
CCGATTAACATCAACCACCCCCTTGATGTTAATCGGGTCTTGATTCGCTTGACGCTGCTG	3.4	4.03
CCGATTAACATCAAAATCTTCCCTGATGTTAATCGGGTCTTGATTCGCTTGACGCTGCTG	6.32	3.8
CCGATTAACATCAAGGATTTCCCTGATGTTAATCGGGTCTTGATTCGCTTGACGCTGCTG	6.13	4.33
CCGATTAACATCAGGAGTCTCCCTGATGTTAATCGGGTCTTGATTCGCTTGACGCTGCTG	1.4	1.4
CCGATTAACATCAGGGGAGCCCCTGATGTTAATCGGGTCTTGATTCGCTTGACGCTGCTG	5.34	5.03
CCGATTAACATCAGGGGCACCCCTGATGTTAATCGGGTCTTGATTCGCTTGACGCTGCTG	2.72	3.94
CCGATTAACATCACAGTACCCCCTGATGTTAATCGGGTCTTGATTCGCTTGACGCTGCTG	3.98	3.45
CCGATTAACATCAAAAATCCCATTGATGTTAATCGGGTCTTGATTCGCTTGACGCTGCTG	1.88	3.48
CCGATTAACATCAAAGGTCCCCCTGATGTTAATCGGGTCTTGATTCGCTTGACGCTGCTG	4.32	3.35
CCGATTAACATCAAGTTTACCCCTGATGTTAATCGGGTCTTGATTCGCTTGACGCTGCTG	3.57	3.2
CCGATTAACATCACGGTACGGGGTGATGTTAATCGGGTCTTGATTCGCTTGACGCTGCTG	1.3	1.71

Sequence	binding signal [1] [z-score]	binding signal (GST-Hu-p50) [z-score]
CCGATTAACATCAGGGATAACCCTGATGTTAATCGGGTCTTGATTCGCTTGACGCTGCTG	1.1	2.62
CCGATTAACATCAAGGGGAGTCCTGATGTTAATCGGGTCTTGATTCGCTTGACGCTGCTG	4.97	4.3
CCGATTAACATCAGGTCGGGAAATGATGTTAATCGGGTCTTGATTCGCTTGACGCTGCTG	2.31	1.27
CCGATTAACATCACGTATTTCCCTGATGTTAATCGGGTCTTGATTCGCTTGACGCTGCTG	4.49	3.02
CCGATTAACATCAGGGAAGCACCTGATGTTAATCGGGTCTTGATTCGCTTGACGCTGCTG	3.97	5.24
CCGATTAACATCACGGGTTTTTCTGATGTTAATCGGGTCTTGATTCGCTTGACGCTGCTG	3.59	3.63
CCGATTAACATCAGGGAACTCCATGATGTTAATCGGGTCTTGATTCGCTTGACGCTGCTG	1.24	1.7
CCGATTAACATCAGGCTTTTCCCTGATGTTAATCGGGTCTTGATTCGCTTGACGCTGCTG	4.44	3.4
CCGATTAACATCACATGTTCCCCTGATGTTAATCGGGTCTTGATTCGCTTGACGCTGCTG	6.15	3.07
CCGATTAACATCAAGTACTTCCCTGATGTTAATCGGGTCTTGATTCGCTTGACGCTGCTG	1.34	1.17
CCGATTAACATCAGGGGAGTGTATGATGTTAATCGGGTCTTGATTCGCTTGACGCTGCTG	4.51	3.04
CCGATTAACATCATCCCCGTGTCTGATGTTAATCGGGTCTTGATTCGCTTGACGCTGCTG	2.84	2.68
CCGATTAACATCAATCGGGAAATTGATGTTAATCGGGTCTTGATTCGCTTGACGCTGCTG	3.66	2.28
CCGATTAACATCAGCTTGGGAAATGATGTTAATCGGGTCTTGATTCGCTTGACGCTGCTG	1.58	1.1
CCGATTAACATCAGAATTACCCATGATGTTAATCGGGTCTTGATTCGCTTGACGCTGCTG	3.26	2.83
CCGATTAACATCAGGGAAATAACTGATGTTAATCGGGTCTTGATTCGCTTGACGCTGCTG	4.37	3.76
CCGATTAACATCAATGGGTTTTCTGATGTTAATCGGGTCTTGATTCGCTTGACGCTGCTG	2.25	1.9
CCGATTAACATCAGGACTTCCCATGATGTTAATCGGGTCTTGATTCGCTTGACGCTGCTG	1.03	1.76
CCGATTAACATCATGGGTGGGAATGATGTTAATCGGGTCTTGATTCGCTTGACGCTGCTG	1.12	1.32
CCGATTAACATCAGGTTTTTCCATGATGTTAATCGGGTCTTGATTCGCTTGACGCTGCTG	1.02	1.41
CCGATTAACATCAGAATGCCCCCTGATGTTAATCGGGTCTTGATTCGCTTGACGCTGCTG	3.07	4.7
CCGATTAACATCAAAACAGCCCCTGATGTTAATCGGGTCTTGATTCGCTTGACGCTGCTG	3.68	4.54
CCGATTAACATCACCCATCCCCCTGATGTTAATCGGGTCTTGATTCGCTTGACGCTGCTG	4.96	4.2
CCGATTAACATCACGGGAGTTCCTGATGTTAATCGGGTCTTGATTCGCTTGACGCTGCTG	1.6	2.24
CCGATTAACATCAAGGGATTTCCTGATGTTAATCGGGTCTTGATTCGCTTGACGCTGCTG	3.4	3.68

Sequence	binding signal [1] [z-score]	binding signal (GST-Hu-p50) [z-score]
CCGATTAACATCACCAAAACCCCTGATGTTAATCGGGTCTTGATTCGCTTGACGCTGCTG	4.14	4.83
CCGATTAACATCAGGAGTTACCCTGATGTTAATCGGGTCTTGATTCGCTTGACGCTGCTG	1.4	2.44
CCGATTAACATCACGGTACTTCCTGATGTTAATCGGGTCTTGATTCGCTTGACGCTGCTG	4.94	2.86
CCGATTAACATCAGGGGTTTTGATGATGTTAATCGGGTCTTGATTCGCTTGACGCTGCTG	3.32	3.98
CCGATTAACATCAGGGATTTTCATGATGTTAATCGGGTCTTGATTCGCTTGACGCTGCTG	4.23	4.44
CCGATTAACATCAGGGAGCTCCCTGATGTTAATCGGGTCTTGATTCGCTTGACGCTGCTG	1.82	2.59
CCGATTAACATCAGGGGACTATATGATGTTAATCGGGTCTTGATTCGCTTGACGCTGCTG	4.77	4.35
CCGATTAACATCAATATTTCCCATGATGTTAATCGGGTCTTGATTCGCTTGACGCTGCTG	3.55	3.27
CCGATTAACATCAAATTCCCTCGTGATGTTAATCGGGTCTTGATTCGCTTGACGCTGCTG	4.74	3.62
CCGATTAACATCAAAAACTCCCATGATGTTAATCGGGTCTTGATTCGCTTGACGCTGCTG	4.52	4.38
CCGATTAACATCAGAAATTTTCCTGATGTTAATCGGGTCTTGATTCGCTTGACGCTGCTG	1.33	2.13
CCGATTAACATCAGGGGAAGGGATGATGTTAATCGGGTCTTGATTCGCTTGACGCTGCTG	5.77	3.4
CCGATTAACATCAGGAAAATACCTGATGTTAATCGGGTCTTGATTCGCTTGACGCTGCTG	3.24	3.12
CCGATTAACATCAGGGTTTTCCATGATGTTAATCGGGTCTTGATTCGCTTGACGCTGCTG	1.68	2.46
CCGATTAACATCAGAAAATGCCCTGATGTTAATCGGGTCTTGATTCGCTTGACGCTGCTG	1.55	2.79
CCGATTAACATCAGGGGATAAAATGATGTTAATCGGGTCTTGATTCGCTTGACGCTGCTG	6.05	3.95
CCGATTAACATCAGGGGGGGTTATGATGTTAATCGGGTCTTGATTCGCTTGACGCTGCTG	4.34	4.91
CCGATTAACATCAAATAGCCCCCTGATGTTAATCGGGTCTTGATTCGCTTGACGCTGCTG	3.62	4.73
CCGATTAACATCACGGATTTCCCTGATGTTAATCGGGTCTTGATTCGCTTGACGCTGCTG	5.46	3.76
CCGATTAACATCAAGCAATTCCCTGATGTTAATCGGGTCTTGATTCGCTTGACGCTGCTG	3.87	2.99
CCGATTAACATCAAAATTTCACCTGATGTTAATCGGGTCTTGATTCGCTTGACGCTGCTG	3.88	3.28
CCGATTAACATCAATATAGTCCCTGATGTTAATCGGGTCTTGATTCGCTTGACGCTGCTG	4.68	3.8
CCGATTAACATCACAACCCCCCCTGATGTTAATCGGGTCTTGATTCGCTTGACGCTGCTG	4.57	4.53

Source: paper PMC5700166
